Among the data in the OligoGym collection are sensor-assay potency score (higher = more potent) values, retold here.
Also: reference of the scale not given here.

The target of one assay is PRUNE. The assay can be described thus: pooled miR-30 sensor sort-seq; sequence = guide strand. Particulars: shRNA.
Sequence TTCCTTGTCCACTTGCTCCCTG yielded a sensor-assay potency score (higher = more potent) of 0.334.

Regarding TTTCTTTCGAGAGACCTGGGTG, the sensor-assay potency score (higher = more potent) was -0.0186.

On to TTTATGAGAACAGTATACCAGA, for which the sensor-assay potency score (higher = more potent) was -0.563.

For the sequence TAGAGGTCGGGACTCCTGCAGA, the sensor-assay potency score (higher = more potent) is -0.699.

TAATAGTATAACAAAATGCAAA: the sensor-assay potency score (higher = more potent) is -1.31.

In the case of TATAGATAGTCTTCTGGTCTTT, the sensor-assay potency score (higher = more potent) was -0.453.

The next assay concerns the target PSD4. The description is as above. Particulars: shRNA.
Regarding AAGGTGTGGAACATCTTCCAGC, the sensor-assay potency score (higher = more potent) was -0.755.

Sequence TTGCGCTTCACCTTGGCCGTGG came in with a sensor-assay potency score (higher = more potent) of 0.0843.

The sequence TCTTCTTGCCGTCTGCATCTTG came in with a sensor-assay potency score (higher = more potent) of -0.456.

TGCACGTAGGTCTCGTAGCGGG: the sensor-assay potency score (higher = more potent) was -1.25.

TTTTCTTCAAGGAACTTGGCTG: the sensor-assay potency score (higher = more potent) is -0.084.

In turn, TAAGGTGTGGAACATCTTCCAG came in with a sensor-assay potency score (higher = more potent) of -1.04.

The sequence TTTCCCTTGGGCACTCTCCTGG had a sensor-assay potency score (higher = more potent) of -0.299.

In the case of TTACCTCTCTATCCTCTCCAGT, the sensor-assay potency score (higher = more potent) was -0.76.

TTAAGCAGCATGATTGCACATG came in with a sensor-assay potency score (higher = more potent) of -0.729.

Regarding TCACTCTTTACTTCCTCGCCTG, the sensor-assay potency score (higher = more potent) was -0.455.

Regarding TAGCTAGCTTGTCTCCAGCTGG, the sensor-assay potency score (higher = more potent) was -0.572.

A further assay has as its target PSG2. Described as above. As to conditions: shRNA.
Sequence TAGAAGCAGAGACTTTGACTGT had a sensor-assay potency score (higher = more potent) of -0.247.

On to TTCTTGTAGAAGCAGAGACTTT, for which the sensor-assay potency score (higher = more potent) was -1.51.

As for TTGACTGTCAACGATGTGGAGC, the sensor-assay potency score (higher = more potent) was -0.475.

The sequence TAAAAGTGATGCTGTGACCAGG displayed a sensor-assay potency score (higher = more potent) of -0.171.

In turn, TTTCTCGTCCACTATATGCAGG gave a sensor-assay potency score (higher = more potent) of -0.849.

TTTCGGACAGCTGAAACCTATG displayed a sensor-assay potency score (higher = more potent) of -1.61.

Take TTAAAAGTGATGCTGTGACCAG: the sensor-assay potency score (higher = more potent) is -0.575.

Sequence TAGAGGTTATCTCCTGAACGGT returned a sensor-assay potency score (higher = more potent) of -0.865.

Take ACAAGTAGAGGTTATCTCCTGA: the sensor-assay potency score (higher = more potent) stood at 0.66.

For AAACCTATGAGTCATAGGGAGG, the sensor-assay potency score (higher = more potent) was -1.86.

The target in the next assay is PSIP1. The description is as above. As to conditions: shRNA.
Take TTAGTTACTAGTGCCTGCCTAT: the sensor-assay potency score (higher = more potent) turned out to be 0.32.

TTATACAACATTGTAGACTTTT registered a sensor-assay potency score (higher = more potent) of -0.451.

TTGACTTGAAAATTTCACTTTT: the sensor-assay potency score (higher = more potent) was -0.471.

Take TTAAGTTTTAGTGACTTCCTAA: the sensor-assay potency score (higher = more potent) was -0.13.

TTGATTGTTTAGTTGCTGCCTG returned a sensor-assay potency score (higher = more potent) of 0.524.

As to TTAATCTCAGCATGTATCCTTT, the sensor-assay potency score (higher = more potent) was 0.197.

TATCTATCTCCCATAAACCTTC: the sensor-assay potency score (higher = more potent) is -0.586.

In turn, TTAGTCACATCCTCATTGCTGG came in with a sensor-assay potency score (higher = more potent) of 0.128.

In turn, TTCAACATCAAACCTATGCTTA returned a sensor-assay potency score (higher = more potent) of 0.354.

With TTCATGGTCGGTATCTTCCTTT, the sensor-assay potency score (higher = more potent) is -0.126.

Regarding TTGAAAATATGCTACAACCATG, the sensor-assay potency score (higher = more potent) is -1.01.
